# The sample as a whole holds a higher share of hits than the screen did.
# Cycloheximide cs = counter-screen hit for Shiga toxin inhibitors, cycloheximide | cell reporter, cycloheximide protein synthesis inhibition counterscreen | 300,000 tested, 12% active | max response, %; in the data active means max response mostly above about 13%, no sharp cut-off; inactive means mostly below about 14%; further: read at 38.3 µM for the half of the compounds with a filed dose; 0% is about no effect
# NS1 inh = blocks influenza NS1 protein function | 270,000 tested, 0.4% active | Potency, µM (series often up to 46.1 µM), inactives show at the highest dose activity, positive = more growth; calls by dose curve; further: potency means the concentration at half of the fitted maximal effect; actives are rising curves; nearly all actives have a fitted effect of over 50% in size
#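 OD600 was taken as the measure of yeast growth restored by compound in an NS1-expressing S. cerevisiae strain. Cells had been washed out of glucose medium and diluted 1:100 into galactose -URA medium, pH 6.0.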
# Shiga toxin inh = Shiga toxin inhibition | 290,000 tested, 9.2% active | Vero cells, Shiga toxin protein synthesis inhibition reporter | inhibition, % at 38.7 µM | AID 2315; in the data active means inhibition mostly above about 28%, no sharp cut-off; inactive means mostly below about 43%; further: 0% is about no effect
# AmpC no deterg = AmpC beta-lactamase inhibition without detergent. P00811. AmpC nitrocefin hydrolysis, absorbance 480 nm, 0.0001% Triton. Potency, µM (titrated, usually from 57.1 µM), inactives show at the top dose activity change, negative = inhibition, most hits filed as inhibitors. 330,000 tested, 0.52% active;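 further: potency means the concentration at half of the fitted maximal effect; plate controls were no compound for no effect and no enzyme for full effect; nearly all actives have a fitted effect of over 20% in size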
# Target sequence (P00811 whole entry, looked up): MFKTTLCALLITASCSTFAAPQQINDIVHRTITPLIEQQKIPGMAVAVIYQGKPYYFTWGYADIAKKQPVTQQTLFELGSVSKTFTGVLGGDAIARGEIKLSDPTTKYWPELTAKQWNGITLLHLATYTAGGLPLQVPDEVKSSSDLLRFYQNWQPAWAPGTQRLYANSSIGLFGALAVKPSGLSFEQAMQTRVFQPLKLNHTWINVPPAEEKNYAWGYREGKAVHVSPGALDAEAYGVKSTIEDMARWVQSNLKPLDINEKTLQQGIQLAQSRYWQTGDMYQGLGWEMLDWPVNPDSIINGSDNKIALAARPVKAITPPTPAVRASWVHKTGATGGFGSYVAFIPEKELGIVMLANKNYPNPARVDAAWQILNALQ
#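 20 mM phosphate pH 7.0 + 0.01% (detergent screen) or 0.0001% Triton X-100; 5.3 nM AmpC reagent; cpd preinc 15 min RT; nitrocefin (800 uM stock) to start; A480 q20 s × 4 min; Activity was normalised to no-enzyme and no-compound control wells.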
# AmpC inh detg = AmpC beta-lactamase inhibition with detergent present; AmpC hydrolysis of nitrocefin, absorbance 480 nm, 0.01% Triton; Potency, µM (top dose mostly 114 µM), for inactives: top-dose activity change, negative = inhibition, most hits filed as inhibitors; 370,000 tested, 0.041% active; AID 485294;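 further: potency means the concentration at half of the fitted maximal effect; 0% = no-compound wells and -100% = no-enzyme wells; nearly all actives have a fitted effect of over 25% in size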
#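 AmpC (5.3 nM in the dispensed reagent) in 20 mM phosphate pH 7.0 with 0.01% (detergent screen) or 0.0001% Triton X-100 was preincubated with compounds for 15 min at room temperature. Nitrocefin was then added from an 800 uM solution, and hydrolysis was followed at 480 nm.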
# * hit, by the source's call; ? = inconclusive; / = not tested or not shown. Unless noted, the call rests on the fitted dose curve; in most records, active means well fitted curve in the direction sought with a large enough effect; inconclusive means small, poorly fitted or top-dose-only effect, or another doubt; inactive means no such curve, though single readings can be large; an effect the other way counts as inactive or inconclusive.
SMILES,Cycloheximide cs,NS1 inh,Shiga toxin inh,AmpC no deterg,AmpC inh detg
Cc1ccc2[nH]c(-c3ccccc3)cc(=O)c2c1,30.0*,-6.6%,49.2,137.9%,?
O=C(N/N=C/c1cn[nH]c1-c1ccccc1)c1ccco1,26.4*,1.3%,72.4*,-51.0%,-6.3%
O=C(NCC1CCCO1)c1cc(-c2ccccc2)on1 (stereo not drawn),40.1*,-9.4%,128.6*,-33.0%,-3.6%
COc1cc(/C=N/NC(=O)CCn2nnc3ccccc32)ccc1O,-0.2,13.0%,10.3,-13.1%,-10.5%
COc1cccc(C2c3[nH]c4ccccc4c3C[C@H]3C(=O)N(CCCOC(C)C)CC(=O)N23)c1 (stereo partly drawn),7.3,1.2%,-10.4,30.2%,-0.1%
COc1ccc(C(=O)NCC(=O)n2nc(C)cc2C)cc1OC,-5.7,-2.9%,-3.3,-22.2%,?
Cc1onc(-c2ccccc2Cl)c1C(=O)N1CCCCC1,-2.2,3.0%,1.5,-2.7%,-2.6%
O=C(N/N=C1\CC2CC=CC12)c1ccc(Br)cc1 (stereo not drawn),27.8,/,48.0,-29.3%,-8.9%
COc1ccc(C2=CSC3=NNC4(CCCCC4)NN23)cc1,34.7*,/,102.5*,-21.6%,1.2%
Cc1cccc(NC(=O)C2CCCN(S(=O)(=O)c3c(C)n[nH]c3C)C2)c1 (stereo not drawn),/,/,/,/,2.4%
COCCNC(=O)c1cccc(-n2c(C)nc3cccnc32)c1,/,/,/,/,0.7%
COc1ccc(S(=O)(=O)N2CCN(C/C=C/c3ccccc3)CC2)cc1F,-0.8,-5.9%,-3.9,60.7%,-5.9%
Oc1ccc2ccccc2c1CNc1cnc2ccccc2c1,29.4*,4.3%,91.9*,-37.5%,-5.8%
Cc1csc(NC(=O)c2nn(C)c(C)c2[N+](=O)[O-])n1,24.8*,6.0%,52.2*,-5.0%,2.2%
COc1cccc(C(=O)Nc2sc3c(c2C(=O)O)CCCC3)c1,36.7*,-24.0%,104.0*,-28.0%,-3.9%
Cc1cccc(CSc2nnc(-c3ccco3)n2C)c1,21.6*,-87.9%,41.7,-13.5%,-8.8%
Cc1ccc(NC(=O)CN2CCOCC2)cc1,9.4,0.7%,18.1,-11.7%,-11.1%
Cc1ccc(NC(=O)CCc2c(C)nn(-c3ccc(N4CCCCC4)nn3)c2C)cc1F,41.0*,-27.0%,71.0*,82.0%,2.4%
CC(=O)Nc1nnc(SCC(=O)NC2CCCC2)s1,0.5,-2.0%,-10.6,-10.5%,-12.7%
COc1ccc(NC(=O)C2C3CCC(O3)C2C(=O)O)c(OC)c1 (stereo not drawn),29.2*,-5.9%,37.4,-0.5%,0.3%
Cc1ccc(NC(=O)CN(C)S(=O)(=O)c2cccc3cccnc23)cc1,-8.1,-0.8%,-12.6,-8.2%,?
O=c1/c(=C/c2ccc(O)c([N+](=O)[O-])c2)sc2nc3ccccc3n12,32.5*,/,94.3*,-20.7%,-12.3%
CC(C)OC(=O)c1ccc(NC(=O)C2C3CC4OC(=O)C2C4C3)cc1 (stereo not drawn),33.5*,-6.0%,60.5*,-17.9%,?
Cc1ccc(-n2ncc3c(=O)n(CC(=O)N(C)C)cnc32)cc1C,13.7*,1.0%,29.3,-13.0%,?
CC(/C=C/c1ccccc1)=N\Nc1nc(C)cc(C)n1,32.8*,-11.2%,44.0*,-8.4%,-12.2%
SMILES,Cycloheximide cs,NS1 inh,Shiga toxin inh,AmpC no deterg,AmpC inh detg
Cc1cc(NC(=O)c2noc3c2CCc2ccccc2-3)n(-c2ccccc2)n1,6.3,?,11.2,1µM*,2.4%
Oc1cc2ccccc2cc1-c1n[nH]c(=S)o1,0.3,-98.0%,-17.4,-40.3%,-13.3%
CCOC(=O)c1ccc(N2C(=O)c3n[nH]c(-c4cccs4)c3C2c2cccc(O)c2)cc1 (stereo not drawn),/,/,/,/,4.2%
O=C(Nc1ccc(Oc2ccccc2)cc1)C1CC1,20.6,/,71.1*,-21.1%,?
CC(=O)c1cnc(-c2ccccn2)s1,34.3*,/,22.9,-25.8%,?
COc1cc(C(=O)N/N=C/c2ccc(OC(=O)c3ccccc3Cl)cc2)ccc1O,26.1*,-7.7%,21.6,-49.7%,-13.9%
CC(=NCCCN(C)C)C1=C(O)c2ccccc2C1=O,30.5,-3.2%,84.4,-16.0%,-1.8%
O=C(Nc1nccs1)c1ccc(NC(=O)c2ccco2)cc1,46.6*,-53.9%,85.7*,-37.3%,2.1%
COC(=O)c1cccnc1-n1c(=O)c2cccnc2n(CC(=O)Nc2cccc(C)c2)c1=O,/,/,/,/,14.8%
Cc1nn(C(=O)c2ccc3c(c2)OCO3)c(N)c1-c1ccccc1,38.9*,-92.6%,76.0*,-2.4%,?
COC(=O)c1cc(=O)n(CCc2ccc(OC)cc2)c(=Nc2ccc(F)c(Cl)c2)s1,-5.5,11.5%,-9.3,-6.2%,-5.3%
CC(C)CCNC(=O)/C=C/c1ccc(Br)cc1,37.3*,-23.1%,99.7*,?,-4.6%
Cc1c([N+](=O)[O-])c([N+](=O)[O-])nn1CC(=O)N1CCCCC1,-4.5,-19.0%,-4.3,-0.8%,-2.7%
Cn1ccc(C(=O)N/N=C/c2c[nH]c3ccccc23)n1,44.7*,-0.4%,58.8*,-3.4%,-1.8%
Cc1ccc(C(=O)N2N=C(c3ccc(Br)cc3)CC2c2ccccc2O)cc1 (stereo not drawn),12.9*,-7.7%,5.5,-50.7%,-11.3%
COc1ccc(C(=O)Nc2cccc(OC(=O)c3ccc(C)c(C)c3)c2)cc1,24.4*,21.5%,43.1*,-42.1%,-4.8%
COCCN(C(=O)COC(=O)/C=C/c1ccc2ccccc2n1)c1c(N)n(Cc2ccccc2)c(=O)[nH]c1=O,11.0*,-2.1%,36.4,63.8%,-1.7%
Cc1cccc(OC(=O)CSc2nnc(-c3cccs3)o2)c1C,/,/,/,/,20.1%
CCOC(=O)N/N=C/c1ccc(N(CC)CC)cc1O,22.5*,-22.9%,62.1*,-20.6%,-2.8%
Cc1ccc(Nc2nc(N/N=C/c3c[nH]c4ccccc34)nc(N3CCOCC3)n2)cc1,14.7*,?,47.4,-1.6%,?
CCc1ccccc1NC(=O)CCn1nc(C)c2c(C)n(-c3ccccc3)nc2c1=O,/,/,/,/,21.7%
O=C(CNC(=O)c1sc2ccccc2c1Cl)NC1CC1,13.3*,-3.1%,31.5,-14.7%,3.6%
COc1cc(NC(=O)COc2ccc(-n3ccnc3)cc2)cc(OC)c1,6.1,/,21.1,-13.8%,-12.9%
CCC(C)c1ccc(NC(=O)Nc2cccnc2)cc1 (stereo not drawn),79.6*,-52.4%,76.4*,-28.5%,3.3%
CN(Cc1nccs1)C(=O)C1CCC(=O)N(CCc2cccc(F)c2)C1 (stereo not drawn),2.5,7.9%,31.1,7.6%,3.0%
SMILES,Cycloheximide cs,NS1 inh,Shiga toxin inh,AmpC no deterg,AmpC inh detg
CCOc1ccc(CCNC(=O)c2ccc(-n3c(C)cc4c3CCC(C)C4)cc2)cc1OCC (stereo not drawn),/,/,/,/,21.5%
CC(C)c1cc(C(=O)N/N=C/c2c[nH]c3ccccc23)n[nH]1,17.1*,-3.1%,53.1*,-33.5%,2.7%
Cc1cc2nc(-c3ccc(SCC(=O)N4CCc5ccccc54)nc3)[nH]c2cc1C,42.6*,22.9%,36.1,-28.5%,-14.4%
COc1ccc(-c2cc(C(=O)N3CCN(C(c4ccccc4)c4ccccc4)CC3)no2)cc1OC,2.2,18.0%,25.1,59.6%,0.1%
CCC1Oc2ccccc2N(CC(=O)Nc2ccc3c(c2)OCCO3)C1=O (stereo not drawn),17.2*,-3.4%,93.9*,-24.7%,?
O=C(NN=Cc1ccccc1OC(F)F)c1ccc(NS(=O)(=O)c2cccs2)cc1,/,/,/,15.8µM*,/
COc1ccc(-c2csc(NC(=O)C3CCCCN3S(=O)(=O)c3ccccc3)n2)cc1 (stereo not drawn),-1.9,18.1%,-22.0,?,-5.5%
Cc1ccn2c(=O)nc(SCC(=O)NCCc3ccccc3)nc2c1,/,/,/,31.6µM*,?
Cc1cccc(-n2c(=O)c3c(c4cc(C)ccc4n3C)n(CC(=O)Nc3ccc(C)c(C)c3)c2=O)c1,/,/,/,/,0.4%
